Data on 39 compounds can be found in PubChem BioAssay (NCI).

“And” between values parts separate entries of the source, which are not always exact repeats. Identical values can stand only once. The panel holds about 83,000 compounds, 20% with a hit somewhere; the sample as a whole holds those more often.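 Single-dose data. Exposure time 48 hours. Values below 10 considered active.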 A number with no mark means an inactive call. The source made the active and inactive calls.

In this experiment the test system is HL-60(TB) leukemia. In words: NCI-60 one-dose screen, 48 h (100 = growth as untreated, 0 = no growth, -100 = all killed). The following applies: 10 µM unless noted.
As to `O=[N+]([O-])c1cnc(Sc2ccncn2)c([N+](=O)[O-])c1`, the growth was 11.3%.
Under `OCc1cccc(-c2ccc3ncc(-c4nc(NC5CC5)ncc4F)n3c2)c1` stands -62% (active).
Under `Cc1nn(-c2cc(=O)[nH]c3ccc(Cl)cc23)c(N)c1C#N` stands 100%; under `O=C(c1ccccc1)C(O)C(Br)(CBr)c1ccccc1` (centres undefined), 65.4%; under `O=C(Nn1c2c(sc1=Nc1ccccc1)C(=O)c1ccccc1C2=O)c1cc2ccc1CCc1ccc(cc1)CC2`, 91.6%.
As for `CC(NC(N)=S)c1ccccc1` (centres undefined), the figure is 96.7%; as for `CC1OS(=O)OC1C` (centres undefined), 96.3% and 89.9%.
Take `CNC(C)=O`: the growth is 107%.
Under `O=C(Nc1ccc(Cl)c(C(F)(F)F)c1)Nc1ccc(-c2cccnc2)cc1N1CCC(CO)CC1` stands -6.89% (active); under `Cc1cc(N2CCOCC2)nc(N2CCOCC2)n1`, 97.9%; under `O=C(NCc1ccc(Cl)cc1Cl)C1CCC(=O)N1c1cccs1` (centres undefined), 99%.
Under `CCN(CC)CCCC(C)Nc1nc(-c2ccc(OC)cc2)nc2cc(Cl)ccc12` (centres undefined) stands 51.8%; under `NC(CSC(c1ccccc1)(c1ccccc1)c1ccccc1)C(=O)NCC(=O)O` (centres undefined), 55%.
Under `C[C@]12C=CC(=O)C=C1CCC1C2[C@@H](O)C[C@@]2(C)C1CC[C@]2(O)C(=O)COC(=O)CCC(=O)O` (some centres undefined) stands 104%; under `C=CCc1c(O)c(C(=O)/C=C/c2ccc(Cl)cc2)c(OC)c2ccoc12`, 25.4%.
For the compound `CCOC(=O)C(CCC(C)C)C(=O)OCC`, the growth is 72.8%.
Under `O=C(COc1ccc(/C=C2\Oc3ccccc3C2=O)cc1)Nc1nc2c(s1)CCCC2` stands -72.2% (active).
As for `CCN1Cc2c(/C=C/c3ccccc3)nc3ccc(OC)cc3c2N(c2cccc(Cl)c2)C1`, the figure is 23.6%; as for `O=C(O)CNC(=O)C1(N2C(=O)c3ccccc3C2=O)CCCC1`, 90.6%.
Take `CN1C(=O)N(C)C2C1NN=c1s/c(=C\c3c[nH]c4ccccc34)c(=O)n12` (centres undefined): the growth is -34.1% (active).
For the compound `C=C(CBr)[C@@H]1CC[C@]2(COC(C)=O)CC[C@]3(C)[C@H](CC[C@@H]4[C@@]5(C)CCCNC(C)(C)[C@@H]5CC[C@]43C)[C@@H]12`, the growth was -8.09% (active).
Under `CCOc1ccccc1/C=N\N=C\c1ccccc1O` stands 30.6%.
`COc1ccc(C2=NN(C(C)=O)C(c3cc(OC)c(OC)c(OC)c3)C2)cc1` (centres undefined): the growth is 95.2%.
Under `C=C1C(=O)O[C@H]2[C@H]1CC/C(COC(=O)CSCCSCC(=O)OC/C1=C/CC[C@@]3(C)O[C@H]3[C@H]3OC(=O)C(=C)[C@@H]3CC1)=C\CC[C@@]1(C)O[C@@H]21` stands -58.8% (active); under `c1ccc(Nc2ccc(Nc3nc(-c4ccccc4)nc4ccccc34)cc2)cc1`, 87.1%.
With `COC(=O)c1cc(=O)nc(N/N=C/c2ccco2)s1`, the growth was 116%.
Turning to `CC(=O)c1c(C)c2cnc(Nc3ccc(N4CCNCC4)cn3)nc2n(C2CCCC2)c1=O`, the growth is 21.8%.
As for `COC(=O)c1cc(C(=O)OC)cc([N+](=O)[O-])c1`, the figure is 85.8%; as for `Oc1ccc(-c2nnc3c4[nH]ccc4ncn23)cc1`, 106%; as for `Cc1nssc1=S`, 106%.
Regarding `Cc1ccc(C(=O)c2ccc(C)cc2)cc1`, the growth is 92.5% and 98.6%.
For the compound `CN(C)CCCOc1cccc(NC2=C(Cl)C(=O)C(Nc3cccc(OCCCN(C)C)c3)=C(Cl)C2=O)c1`, the growth was -53.2% (active).
As for `COCCCNc1nc(NC(=O)c2ccc(F)cc2C)cc(-c2cccnc2)n1`, the figure is 106%; as for `CCCCCC(=O)OCCC1CCCCC1`, 109%.
As for `COc1ccc(C(=O)c2cc3c(N)c(C(=O)Nc4cccc(Cl)c4C)sc3nc2C)cc1`, the figure is -60.6% (active); as for `O=c1c(/C=C/c2ccco2)nnc(SCCN2CCOCC2)n1/N=C/c1ccc([N+](=O)[O-])cc1`, 87.9%.
For `O=C(N/N=C/c1c(Cl)cccc1Cl)c1cccnc1Nc1cccc(C(F)(F)F)c1`, the growth is 28.1%.
Under `O=C(CN1CCN(c2cc3c(cc2F)c(=O)c(C(=O)N/N=C/c2ccccc2O)cn3C2CC2)CC1)N/N=C\c1ccccc1O` stands 1.69% (active).
Under `Cc1[nH]c(C(=O)Nc2ccc(C(=O)N3CCN(c4cc5c(cc4F)c(=O)c(C(=O)O)cn5C4CC4)CC3)cc2OC(C)C)c(Cl)c1Cl` stands 92.7%.
